Results published in article PMC10668032, “Altered binding affinity of SIX1-Q177R correlates with enhanced WNT5A and WNT pathway effector expression in Wilms tumor”.
The full ranking holds about 33,000 sequences; the median of “e-score” is about -0.05, and the highest 2% start at about 0.38. What follows is part of a selection rich in the highest values, with near analogues and random picks from the rest.

Target: T1, SIX1-Q177R homeodomain (human, UniProt Q15475 108-198, Q177R)
T1 sequence: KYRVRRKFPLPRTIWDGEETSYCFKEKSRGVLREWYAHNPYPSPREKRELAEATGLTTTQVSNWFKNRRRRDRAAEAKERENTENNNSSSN
Experiment: universal protein binding microarray; Universal all-10-mer PBM (8x60K, AMADID 030236), 300 nM GST-tagged protein, Alexa Fluor 488 anti-GST; buffer, salt, pH and temperature not stated (as in Berger); high values mean tight binding
Settings: protein: ivt; tags: N-terminal GST; dsDNA, one strand shown
Summary of the method: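 GST-tagged homeodomains were made by in vitro transcription/translation and quantified by anti-GST western blot against a recombinant GST standard curve. They were applied in duplicate at 300 nM final concentration to universal 'all 10-mer' protein binding microarrays (8×60K format). Binding was quantified as 8-mer E-scores with the Universal PBM Analysis Suite.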

Sequence | binding signal
CCTTGACA | 0.253 ± 0.00743 E-score
ATACGGGG | 0.171 ± 0.0145 E-score
TCGGTACA | 0.219 ± 0.0249 E-score
GGGTACAA | 0.17 ± 0.0208 E-score
ATACACTA | 0.364 ± 0.0337 E-score
AACCCCCA | 0.209 ± 0.0281 E-score
GGTATACC | 0.303 ± 0.0126 E-score
CACTCCTG | 0.335 ± 0.0105 E-score
GTATCCTA | 0.187 ± 0.00559 E-score
ACGCCCCT | 0.205 ± 0.0263 E-score
GCACCAGA | 0.181 ± 0.0305 E-score
AGTGTTAC | 0.387 ± 0.0129 E-score
GACCCGGA | 0.184 ± 0.0271 E-score
CCGCAAGG | 0.15 ± 0.00344 E-score
GGTCCACA | 0.17 ± 0.0089 E-score
ATAGAGTC | 0.202 ± 0.0331 E-score
AGGTGTTC | 0.457 ± 0.00831 E-score
CGTGTTCA | 0.4087 ± 0.0026 E-score
CACCCAGA | 0.189 ± 0.0293 E-score
CAGGACAC | 0.423 ± 0.02 E-score
CAACACGA | 0.328 ± 0.0204 E-score
CACGGCTC | 0.154 ± 0.0275 E-score
ACCCCTAA | 0.183 ± 0.0117 E-score
AGGCGGTG | 0.2798 ± 0.00206 E-score
AGCACCCT | 0.172 ± 0.0259 E-score

Sequence | binding signal
ACACCGAG | 0.4783 ± 0.00449 E-score
ACACTTTG | 0.31 ± 0.0292 E-score
GGGTGTTA | 0.475 ± 0.00715 E-score
CCCGGGTC | 0.335 ± 0.0417 E-score
ACACGACT | 0.411 ± 0.00971 E-score
AGGTGACT | 0.165 ± 0.006 E-score
AACACCCA | 0.4561 ± 0.00225 E-score
GCAATACC | 0.166 ± 0.00689 E-score
CACTCCGC | 0.256 ± 0.00576 E-score
CGGAGTGA | 0.216 ± 0.008 E-score
GACTCCGA | 0.198 ± 0.0344 E-score
ATGACGCC | 0.172 ± 0.00576 E-score
CACCCAAA | 0.255 ± 0.0189 E-score
GTGTAGGA | 0.4 ± 0.00559 E-score
CACCCACC | 0.252 ± 0.0101 E-score
CTGGGTAC | 0.278 ± 0.0111 E-score
TAGTTACA | 0.249 ± 0.0533 E-score
CACGTTAC | 0.179 ± 0.0457 E-score
CCCCACCG | 0.228 ± 0.054 E-score
AGCGCGGG | 0.2629 ± 0.0007 E-score
AATCGACA | 0.173 ± 0.025 E-score
CCCCCCTC | 0.163 ± 0.0311 E-score
ACACTAAT | 0.333 ± 0.0159 E-score
AGACCCTA | 0.195 ± 0.0142 E-score
AGACACAC | 0.316 ± 0.0332 E-score

Sequence | binding signal
CTGATCCC | 0.232 ± 0.00636 E-score
CACACGTC | 0.221 ± 0.00539 E-score
CCGCGACA | 0.241 E-score
ACCCCTTA | 0.228 ± 0.014 E-score
CGGGACAC | 0.42 ± 0.00537 E-score
CTTTGACA | 0.219 ± 0.022 E-score
CGGCGTAC | 0.209 ± 0.00229 E-score
CACACGGC | 0.161 ± 0.0205 E-score
CCGGGTTC | 0.22 ± 0.0235 E-score
ACACACGT | 0.27 ± 0.0195 E-score
ACACCTGA | 0.4477 ± 0.00107 E-score
CCTCTTTA | 0.171 ± 0.0307 E-score
ACACAAAT | 0.167 ± 0.0837 E-score
TAGTGACA | 0.211 ± 0.0357 E-score
ATGTGTCA | 0.253 ± 0.0258 E-score
CACTCGGC | 0.237 ± 0.0125 E-score
CCCCTCTA | 0.2508 ± 0.000354 E-score
GAGGATAC | 0.235 ± 0.0473 E-score
GTCAAACA | 0.1886 ± 0.00104 E-score
ATGTACCC | 0.19 ± 0.00303 E-score
CACCCATA | 0.301 ± 0.0276 E-score
AGGTGTAT | 0.441 ± 0.0169 E-score
CATACACA | 0.205 ± 0.0341 E-score
ACTCCACT | 0.263 ± 0.0258 E-score
CGCCGGCG | 0.192 ± 0.0602 E-score

Sequence | binding signal
ACACGACA | 0.404 ± 0.00581 E-score
ACACCGGG | 0.4843 ± 0.00112 E-score
AAACACTA | 0.298 ± 0.0405 E-score
ACCTAGTG | 0.232 ± 0.0203 E-score
CGTATCAC | 0.162 ± 0.023 E-score
ACCAGGTA | 0.241 ± 0.0242 E-score
GACACATA | 0.234 ± 0.0761 E-score
GACGATAC | 0.205 ± 0.0214 E-score
ATCAACAC | 0.3939 ± 0.00328 E-score
GAACACTA | 0.356 ± 0.0123 E-score
CACAGACA | 0.155 ± 0.0227 E-score
CGTGACAC | 0.454 ± 0.00689 E-score
AGACACCT | 0.4528 ± 0.0033 E-score
AACACGCT | 0.379 ± 0.00919 E-score
CACACGAG | 0.238 ± 0.00672 E-score
ACCTATAC | 0.2048 ± 0.00123 E-score
AACTCACA | 0.174 ± 0.0813 E-score
AACACACA | 0.262 ± 0.0517 E-score
ACCGGAGG | 0.183 ± 0.0608 E-score
ACACTGAC | 0.381 ± 0.0072 E-score
CCCTTCCC | 0.181 ± 0.0277 E-score
ATACCGCG | 0.238 ± 0.0151 E-score
ACCCGACC | 0.223 ± 0.0107 E-score
GCACCGCA | 0.169 ± 0.0396 E-score
CAAACACG | 0.32 ± 0.0109 E-score

Sequence | binding signal
ACACCACG | 0.4775 ± 0.00181 E-score
GGTGTCGA | 0.4869 ± 0.00312 E-score
ACTGTGTC | 0.155 ± 0.074 E-score
AGTGTCAG | 0.4435 ± 0.00254 E-score
AGTGACAC | 0.469 ± 0.00575 E-score
TCGGGTCA | 0.197 ± 0.0386 E-score
GCGGTCGA | 0.152 ± 0.00747 E-score
CACTTAGG | 0.229 ± 0.00363 E-score
TGCAGACA | 0.167 ± 0.00968 E-score
CACCCCAA | 0.336 ± 0.0263 E-score
ACCCATCG | 0.179 ± 0.0324 E-score
CGCCACAC | 0.314 ± 0.0118 E-score
CAACACAA | 0.182 ± 0.0648 E-score
CACCACTC | 0.322 ± 0.00333 E-score
GTGGATCA | 0.161 ± 0.0203 E-score
GGAGTCAA | 0.2 ± 0.0177 E-score
CATTGGGG | 0.162 ± 0.00379 E-score
CACGCAAC | 0.227 ± 0.0168 E-score
ACCCCTGC | 0.235 ± 0.0269 E-score
AGTGTTGA | 0.318 ± 0.0168 E-score
CAGTGTTC | 0.355 ± 0.0115 E-score
CAGAACAC | 0.3812 ± 0.000905 E-score
ACCCCTGG | 0.163 ± 0.00865 E-score
CATCACAC | 0.317 ± 0.0183 E-score
AGGCAGGA | 0.158 ± 0.0089 E-score

Sequence | binding signal
CAGACACC | 0.456 ± 0.0151 E-score
CCCGTGAC | 0.155 ± 0.00256 E-score
ACAACCCC | 0.207 ± 0.03 E-score
CAACACAC | 0.342 ± 0.0337 E-score
GTAAACAC | 0.375 ± 0.00722 E-score
GAATTACA | 0.22 ± 0.0378 E-score
TGTGTAAA | 0.235 ± 0.0184 E-score
ACACATAG | 0.155 ± 0.0872 E-score
ACTGCCCG | 0.219 ± 0.00643 E-score
ACACCGGT | 0.481 ± 0.00684 E-score
AGTGTGGC | 0.193 ± 0.0161 E-score
GCGCGACA | 0.155 ± 0.0207 E-score
CAATGGTG | 0.299 E-score
GGGCGACA | 0.156 ± 0.0211 E-score
GTCAACAC | 0.38 ± 0.00874 E-score
CCCCTGAC | 0.271 ± 0.0456 E-score
CCCAACAA | 0.199 ± 0.00812 E-score
CCGTTGAC | 0.16 ± 0.0161 E-score
CTGCACCC | 0.209 ± 0.0458 E-score
CATCCACA | 0.177 ± 0.00969 E-score
ACCGGAGT | 0.25 ± 0.0191 E-score
ACACAACA | 0.268 ± 0.0457 E-score
CCCGACAC | 0.45 ± 0.0155 E-score
ATGCACCA | 0.165 ± 0.000877 E-score
CTAGTGTA | 0.391 ± 0.0289 E-score

Sequence | binding signal
GCCGTGTA | 0.419 ± 0.00774 E-score
GGGGTACC | 0.247 ± 0.0225 E-score
CGGAGTAC | 0.229 ± 0.00578 E-score
GACACTCA | 0.422 ± 0.00429 E-score
GGTGTGAA | 0.427 ± 0.00482 E-score
AGTGTACC | 0.414 ± 0.00528 E-score
CAACTACA | 0.2474 ± 0.00148 E-score
TGTACCAA | 0.164 ± 0.0254 E-score
AGGGGGTA | 0.358 ± 0.00366 E-score
CGATACCG | 0.233 ± 0.0113 E-score
CACTCATG | 0.244 ± 0.00471 E-score
CACTACTC | 0.21 ± 0.00852 E-score
ACTGTACA | 0.223 ± 0.00571 E-score
ACACTTAC | 0.378 ± 0.013 E-score
TACACGTA | 0.355 ± 0.0208 E-score
CGAAACCC | 0.16 ± 0.0514 E-score
GTGCGTGA | 0.163 ± 0.0169 E-score
CCCACCCA | 0.204 ± 0.0309 E-score
CCGGGGAA | 0.18 ± 0.0043 E-score
ACACGTGA | 0.34 ± 0.0135 E-score
ACATCGTG | 0.151 ± 0.0256 E-score
AACACTCC | 0.379 ± 0.0156 E-score
